# Htt clearance: clearance of mutant huntingtin inclusions, primary screen, imaging, HeLa Exon1htt(103Q)mCFP, confocal imaging. aggregate imaging; zero = plate's median compound well. inhibition, % at 1.5 µM. 47,000 tested, 0.42% active. AID 853, 2007;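 active = inhibition of aggregate fluorescence above about 70%, also judged a hit by eye on the cell image, limit read from the data, passing the limit was not always enough; inconclusive = no rule stated for this call; inactive = not judged a hit on image review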;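 also: cells exposed to compound for three days before fixation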
# ROCK2 blocker: inhibitors of human ROCK2 kinase, primary screen, biochemical, high-throughput, luminescence. purified ROCK2, Kinase-Glo ATP depletion luminescence. AID 604, 2007. 60,000 tested, 0.35% active. Rho-associated protein kinase 2 (Homo sapiens), O75116. inhibition, % at 6 µM;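 active = inhibition above the screen-wide mean inhibition plus 3 SD, cut at about 18% in these data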;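 also: plate controls were DMSO wells for no effect and Y-27632 control wells after no-enzyme background subtraction for full effect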
# Target sequence (O75116 whole entry, looked up): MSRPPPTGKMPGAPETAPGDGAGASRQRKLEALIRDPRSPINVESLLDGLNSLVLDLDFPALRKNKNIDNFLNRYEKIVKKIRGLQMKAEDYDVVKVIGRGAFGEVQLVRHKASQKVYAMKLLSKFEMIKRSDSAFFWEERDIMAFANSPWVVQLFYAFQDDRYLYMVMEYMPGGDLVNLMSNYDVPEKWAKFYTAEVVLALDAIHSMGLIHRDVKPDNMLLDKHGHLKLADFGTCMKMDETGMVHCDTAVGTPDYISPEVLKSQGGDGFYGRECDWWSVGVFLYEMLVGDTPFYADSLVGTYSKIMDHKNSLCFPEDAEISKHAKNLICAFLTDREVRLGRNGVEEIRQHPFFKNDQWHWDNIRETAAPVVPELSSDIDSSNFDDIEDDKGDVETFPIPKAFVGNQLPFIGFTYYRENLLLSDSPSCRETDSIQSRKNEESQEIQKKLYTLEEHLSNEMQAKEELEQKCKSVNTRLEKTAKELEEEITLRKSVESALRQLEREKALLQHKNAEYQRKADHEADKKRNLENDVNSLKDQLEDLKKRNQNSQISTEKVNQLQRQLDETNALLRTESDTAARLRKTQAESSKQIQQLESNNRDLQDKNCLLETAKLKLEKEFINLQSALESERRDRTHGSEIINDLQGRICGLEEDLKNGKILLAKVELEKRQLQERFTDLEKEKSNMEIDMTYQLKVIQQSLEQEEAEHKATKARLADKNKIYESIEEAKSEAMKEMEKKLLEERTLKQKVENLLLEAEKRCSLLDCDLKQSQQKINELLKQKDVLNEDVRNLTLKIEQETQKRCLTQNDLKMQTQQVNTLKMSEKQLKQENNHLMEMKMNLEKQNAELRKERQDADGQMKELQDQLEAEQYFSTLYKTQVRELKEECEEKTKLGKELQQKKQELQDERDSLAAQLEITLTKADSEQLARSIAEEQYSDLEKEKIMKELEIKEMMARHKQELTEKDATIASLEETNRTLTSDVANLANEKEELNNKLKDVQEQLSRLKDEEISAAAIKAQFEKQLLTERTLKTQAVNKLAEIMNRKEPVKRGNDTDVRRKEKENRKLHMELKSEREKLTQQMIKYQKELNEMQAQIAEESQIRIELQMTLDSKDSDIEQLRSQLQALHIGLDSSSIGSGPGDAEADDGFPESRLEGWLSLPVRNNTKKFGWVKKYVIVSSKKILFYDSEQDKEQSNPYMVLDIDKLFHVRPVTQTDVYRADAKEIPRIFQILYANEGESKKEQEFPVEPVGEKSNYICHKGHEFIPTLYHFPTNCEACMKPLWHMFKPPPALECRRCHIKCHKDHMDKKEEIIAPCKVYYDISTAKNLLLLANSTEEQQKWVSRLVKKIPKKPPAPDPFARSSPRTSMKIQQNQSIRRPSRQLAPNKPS
# Her2 expr inh: inhibitors of Her2 protein expression, primary screen, SKBR-3 cells, AlphaScreen, 66K library. SKBR-3 HER2 protein level, 18-24 h; active compounds read low. HER2 level % of control, % at 10 µM. 65,000 tested, 0.69% active;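 active = HER2 level under 5% of the carrier-only control; inconclusive = no clear call, values can overlap the other calls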;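 also: 100% = DMSO carrier and 0% = 500 nM PU-H71 HSP90 inhibitor; lower value means stronger loss of Her2 protein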
# JNK3 inh: JNK3 kinase activity inhibitors, primary screen, biochemical, human, purified enzyme | 60,000 tested, 0.61% active | HTS | Mitogen-activated protein kinase 10 (Homo sapiens), P53779 | inhibition, % at 8 µM; in the data active = inhibition above about 17%;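 also: 0% = DMSO and 100% = reference inhibitor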
# SKBR3 24h inh: SK-BR-3 proliferation inhibitors, primary screen, cell-based, human, 24 h | SK-BR-3 viability, CellTiter-Glo ATP luminescence; active compounds read low | viability, % at 10 µM | 41,000 tested, 0.47% active;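 active = viability at or below the median of all test compounds minus 3 SD, in both replicates if run twice, cut at about 45% in these data; inconclusive = duplicate replicates that disagree with each other; inactive = viability above that cutoff in every replicate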;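 also: 100% = median untreated cell wells and 0% = median positive control drug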
# PKA kinase inh: inhibitors of human PKA kinase activity, primary screen, biochemical, ATP-depletion luminescence, Kemptide substrate; cAMP-dependent protein kinase catalytic subunit alpha (Homo sapiens), P17612; PKA Kemptide phosphorylation, Kinase-Glo ATP luminescence; inhibition, % at 6 µM; 65,000 tested, 0.1% active; AID 524, 2006;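 active = inhibition above the screen-wide mean inhibition plus 3 SD, cut at about 21% in these data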
# Numbers without * were called inactive; ? = inconclusive; . = no result shown. Compounds with a hit are over-represented: about 1.4% of the library has one in this group of screens.
SMILES,Htt clearance,ROCK2 blocker,Her2 expr inh,JNK3 inh,SKBR3 24h inh,PKA kinase inh
Cc1cc(C)c(C)c(/C=C(/C#N)C(N)=S)c1C,77.1*,.,.,.,.,.
Cn1c(=O)c(C(=O)c2ccccc2)nc2ccccc21,77.1*,-6.5,146.4,-2.0,104.4,-3.1
CCOc1cccc(NC(=O)C2CCCN(S(=O)(=O)c3ccc(-n4cnnn4)cc3)C2)c1 (configuration not stated),5.3,-1.6,94.8,20.8*,83.4,2.0
CCOc1ccccc1N1CCN(Cc2ccc(OC)c(OC)c2)CC1,.,1.7,-19.9*,-1.4,.,6.4
Cc1ccc(C2Nc3ccccc3C(=O)N2Cc2ccco2)cc1 (configuration not stated),-24.9,-5.1,84.5,8.7,114.8,-8.9
Cc1nc(NC(=O)CSc2nc3cccnc3n2Cc2ccccc2)sc1C,.,-10.9,94.8,12.0,114.6,-3.3
Cc1cccc(NC(=O)CSc2n[nH]c(-c3ccncc3)n2)c1,.,17.3,69.3,1.2,103.0,21.2*
CCOc1ccccc1OCc1nn2c(COc3ccccc3)nnc2s1,-38.4,-0.9,52.0,-12.8,84.3,-2.0
CCOC(=O)c1sc2ncnc(N3CCN(C(=O)OCC)CC3)c2c1C,.,9.8,140.4,-0.2,41.8*,10.3
COc1ccc(-c2c(=O)n(OCc3ccccn3)c3ccccc3[n+]2[O-])cc1OC,.,7.5,103.2,-3.8,83.9,10.1
Cc1cc(C)n2nc3nc(N4CCCC4)nc(-c4ccccc4)c3c2n1,.,6.8,85.3,1.0,80.6,13.2
Cn1cc(Cl)c(C(=O)OCC(=O)Nc2nc(-c3ccc(Br)cc3)cs2)n1,-10.4,.,.,.,.,.
Cc1c(C)n(C)c2ccc(C(=O)NCc3cccs3)cc12,.,32.4*,90.4,2.8,.,12.1
Cc1nnc(SCC(=O)NCCN2C(=O)CSC2=O)s1,1.7,4.4,47.0,0.6,.,11.5
CC(=NCCCn1ccnc1)C1=C(O)c2ccccc2C1=O,8.3,5.1,115.7,29.2*,112.4,6.6
Cc1nnc(SCc2nc(N)nc(Nc3ccccc3)n2)s1,8.1,.,.,.,.,.
CN(C)c1ccc(-c2nnc(-c3ccc(S(=O)(=O)C(F)F)cc3)o2)cc1,.,3.2,91.2,-3.5,107.3,9.3
COC(=O)c1cccc(Cn2nnc3ccccc3c2=O)c1,-27.3,4.2,105.9,17.2*,81.9,9.8
O=C(OCC1COc2ccccc2O1)c1c(F)cccc1F (configuration not stated),-21.6,.,167.2,.,133.8,3.4
CCOC(=O)COn1c(=O)c(-c2ccc(OC)c(OC)c2)[n+]([O-])c2ccccc21,74.3*,6.1,71.7,-2.9,106.9,4.6
Nc1nnc(CCN2C(=O)CSC2=O)s1,45.0,1.9,102.2,0.8,39.9*,12.8
COc1ccc2c(C)cc(N3CCOCC3)nc2c1,73.3*,.,.,.,.,.
O=C(c1ccccc1)c1nc2ccccc2[nH]c1=O,.,4.0,88.7,4.1,96.9,0.2
O=C(Nc1ccc(Cl)cc1)OCCn1nnnc1C(c1ccccc1Cl)N1CCOCC1 (configuration not stated),-54.8,.,.,.,.,.
O=C1CCCc2[nH]nc(-c3cccnc3)c21,.,.,131.4,.,.,2.0
SMILES,Htt clearance,ROCK2 blocker,Her2 expr inh,JNK3 inh,SKBR3 24h inh,PKA kinase inh
c1ccc(-c2n[nH]c3c2CCC3)cc1,-37.5,3.7,96.8,18.0*,104.4,6.8
CCOC(=O)CSc1nc(N2CCOCC2)c2c(c1C#N)CC(C)(C)N(C)C2,.,-3.5,86.8,-1.9,96.6,-1.8
COc1cccc(C(C(=O)NCc2ccco2)N(Cc2ccco2)C(=O)Cn2nnc3ccccc32)c1 (configuration not stated),80.0*,.,.,.,.,.
N=c1n(CCN2CCCCC2)c2ccccc2n1CC(O)c1cccc(Br)c1 (configuration not stated),17.3,12.1,34.8,1.1,43.6*,11.3
CCCCc1c(O)n2c(nc3ccccc32)[nH]c1=O,18.6,7.3,94.0,2.8,80.8,9.6
COC(=O)/C(=C1/Oc2cc(C)oc(=O)c2S1)C(F)(F)F,.,6.0,-14.7*,-5.6,38.2*,6.6
COc1cc(C(=O)N2CCN(c3ncnc4sc(C)c(C)c34)CC2)cc(OC)c1OC,.,-3.7,87.7,2.1,81.1,-10.9

# Assay outcomes from PubChem BioAssay.
